The text below walks through data of PubChem BioAssay (NCATS).

Each structure is given as a SMILES string. Inconclusive results are not listed. Active and inactive are the calls of the source. Unless noted, calls come from the whole dose curve; as a rule, active = well fitted curve in the direction sought with a large enough effect; inconclusive = small, poorly fitted or top-dose-only effect, or another doubt; inactive = no such curve, though single readings can be large; an effect the other way counts as inactive or inconclusive.

Test [1] concerns the target Bile acid receptor (Homo sapiens) (UniProt Q96RI1). As to the kind of experiment: qHTS assay for small molecule antagonists of farnesoid X receptor signaling (AID 588526; calls by dose curve; note: % is set by controls: 0 for no effect and ±100 for the full control effect). Put shortly:
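Antagonist mode: titrated compounds tested against chenodeoxycholic acid stimulation (normalized to 50 uM CDCA and DMSO) in GeneBLAzer HEK293T cells for 16 h. Beta-lactamase read by CCF4 fluorescence; IC50 from Hill fits.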
A general note: qHTS replaces the single test concentration by a dilution series.

Test [2] has as its target Glucocorticoid receptor (Homo sapiens) (UniProt P04150). The experiment in a line: qHTS assay for small molecule agonists of glucocorticoid receptor signaling (AID 588532; active = well fitted curve in the direction sought with a large enough effect in the signal ratio, with a control signal flat; the % refers to the signal ratio;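 note: 100% = dexamethasone at 0.1 µM and 0% = DMSO only wells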). As to conditions: HeLa MMTV-bla, beta-lactamase ratio, agonist, 18 h; stronger effect = higher value; percent of dexamethasone control, DMSO zero. Put shortly:
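MMTV-bla HeLa beta-lactamase reporter cells in 1% charcoal/dextran FBS medium, compounds up to 92 uM for 18 h at 37 C, CCF4 readout; normalized to 0.1 uM dexamethasone (100%), EC50 and efficacy from Hill fits.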

Test [3] is described as follows: qHTS assay for small molecule antagonists of peroxisome proliferator-activated receptor delta signaling (AID 588535; active = well fitted inhibition curve with a large enough effect in the signal ratio, with a control signal flat, not every such curve was filed as active; the % refers to the signal ratio;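 for max response: cells co-treated with a PPAR-delta agonist as stimulator during compound exposure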). As to conditions: HEK293T PPARd-UAS-bla, beta-lactamase FRET ratio, 18 h; 460 nm channel. Put shortly:
(§1)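 Antagonist-mode beta-lactamase reporter (GeneBLAzer PPAR-delta-UAS-bla) in HEK293T cells, 2% charcoal/dextran FBS, 4000 cells/well. Compound titrations, 18 h at 37 C; CCF4 ratio read, IC50 and efficacy from Hill fits.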

Test [4] has as its target Peroxisome proliferator-activated receptor delta (Homo sapiens) (UniProt Q03181). The test is described as above. Put shortly:
as §1

Test [5] deals with Peroxisome proliferator-activated receptor gamma (Homo sapiens) (UniProt P37231). As to the kind of experiment: qHTS assay for small molecule antagonists of peroxisome proliferator-activated receptor gamma signaling (AID 588537; active = well fitted inhibition curve with a large enough effect in the signal ratio, with a control signal flat, not every such curve was filed as active; the % refers to the signal ratio;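 note: reporter cells co-stimulated with 50 nM rosiglitazone agonist during compound treatment; % of control where 0% means no effect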). Put shortly:
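PPARγ-UAS-bla HEK293 cells (3000/well) in 1% charcoal/dextran-stripped FBS are treated with compound, then stimulated with 50 nM rosiglitazone for 16 h at 37 °C. Read-out is CCF4 β-lactamase fluorescence after 2 h at RT. IC50 comes from Hill fits normalised to rosiglitazone and DMSO.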

The target in test [6] is Vitamin D3 receptor (Homo sapiens) (UniProt P11473). As to the kind of experiment: qHTS assay for small molecule antagonists of vitamin D receptor signaling (AID 588541; calls by dose curve;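 note: receptor activated by calcitriol during compound treatment; series mostly up to about 77 µM; % is set by controls: 0 for no effect and ±100 for the full control effect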). In a few lines: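 VDR-UAS-bla HEK293T cells in 2% charcoal-stripped FBS were stimulated with 1-alpha,25-dihydroxyvitamin D3 (3 nM final) plus compound for 16 h at 37 C. The beta-lactamase CCF4 readout was normalized to 50 nM agonist and DMSO, and Hill fits gave IC50.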

Test [7] shares this target. As to the kind of experiment: qHTS assay for small molecule agonists of vitamin D receptor signaling (AID 588543; calls by dose curve;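 note: 0% = DMSO basal and 100% = reference agonist control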). In a few lines: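 GeneBLAzer VDR-UAS-bla HEK293T cells in 2% charcoal-stripped FBS medium were dosed with compound titrations for 16 h at 37 °C; CCF4 β-lactamase readout (405 nm ex, 460/530 nm em). EC50 and efficacy from Hill fits, normalized to 50 nM calcitriol (100%) and DMSO (0%).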

Test [8] can be described thus: qHTS assay for small molecule agonists of retinoid X receptor alpha signaling (AID 588544; calls by dose curve;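 for activation: 0% = DMSO basal wells and 100% = reference agonist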). As to conditions: HEK293T RXRa-UAS-bla, beta-lactamase reporter, 18 h; 530 nm emission.
Test [9] has as its target Retinoic acid receptor RXR-alpha (Homo sapiens) (UniProt P19793). The test is described as above.
The target of test [10] is Thyroid hormone receptor beta (Homo sapiens) (UniProt P10828). The experiment in a line: qHTS assay for small molecule agonists of thyroid hormone receptor beta signaling (AID 588545; calls by dose curve). Put shortly:
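Agonist-mode beta-lactamase reporter assay, HEK 293 cells, 2% charcoal/dextran FBS; cells plated 4 hrs, compound 18 hrs at 37 C, CCF4 2 hrs RT. Normalized to 10 nM T3 (100%) and DMSO (0%); Hill fit gives EC50, efficacy.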

Test [11] shares this target. The experiment in a line: qHTS assay for small molecule antagonists of thyroid hormone receptor beta signaling (AID 588547; active = well fitted inhibition curve with a large enough effect in the signal ratio, with a control signal flat, not every such curve was filed as active; the % refers to the signal ratio;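 note: cells stimulated with 0.4 nM T3 agonist during compound exposure; series mostly up to about 77 µM; % is set by controls: 0 for no effect and ±100 for the full control effect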). Conditions: TR-UAS-bla HEK293, beta-lactamase ratio, antagonist mode, 18 h. Put shortly: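 TR-UAS-bla GripTite HEK293 cells in 2% charcoal/dextran FBS medium; compounds 0.59 nM to 92 uM with T3 at 0.4nM final, 18 h at 37 C. Beta-lactamase read by CCF4 fluorescence (460/530 nm); Hill fits gave IC50 and efficacy.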

In test [12] the target is Luciferin 4-monooxygenase (Photinus pyralis) (UniProt P08659). The experiment in a line: Biochemical firefly luciferase enzyme assay for NPC (AID 624030).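 Note: purified P. pyralis luciferase at 10 nM with luciferin and ATP substrate; series mostly up to about 59 µM; 0% = DMSO and -100% = full luciferase inhibition by PTC124 control; nearly all actives have a fitted effect of over 70% in size.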 In a few lines: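 Purified P. pyralis luciferase at 10 nM in 50 mM Tris Acetate (final), luminescence read within 5 minutes of enzyme addition to compounds. Activity normalised to PTC124 versus DMSO; concentration-response curves classed by r2, magnitude and activity.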

A short description of test [13]: qHTS assay for small molecule agonists of the antioxidant response element (ARE) signaling pathway (AID 651741; active = well fitted activation curve with a large enough effect in the signal ratio; the % refers to the signal ratio; note: potency is the fitted concentration of half-maximal effect). In a few lines: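 CellSensor ARE-bla HepG2 cells (2,000/well) carrying ARE-driven beta-lactamase, exposed 16 h at 37 C. LiveBLAzer B/G FRET substrate added for 2 h at room temperature; fluorescence intensity read.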
Test [14] can be described thus: qHTS assay for small molecule activators of the p53 signaling pathway (AID 651743; active = well fitted activation curve with a large enough effect in the signal ratio, not every such curve was filed as active; the % refers to the signal ratio; note: series mostly up to about 92 µM; % of control where 0% means no effect). As to conditions: HCT-116 p53RE-bla, beta-lactamase FRET ratio, 16 h; stronger effect = higher value. Put shortly:
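p53RE-bla HCT-116 cells carrying a beta-lactamase reporter under p53 response elements were exposed to compounds for 16 hours at 37 C. Reporter activity read as fluorescence after 2 hours at room temperature with LiveBLAzer B/G FRET substrate.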

Test [15] is described as follows: qHTS assay for environmental chemicals that activate the Aryl hydrocarbon Receptor (AhR) signaling pathway (AID 651777). Note: % of control where 0% means no effect; nearly all actives have a fitted effect of over 15% in size. As to conditions: 1A2-DRE human hepatoma cells, luciferase, 24 h; stronger effect = higher value. In a few lines: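 AhR activation is scored as a rise in luciferase from a stable DRE–CYP1A2 promoter construct in human hepatoma cells. Treatment lasts 24 hr at 37 C; detection uses One-Glo after 30 min at room temperature.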

In test [16] the target is Peroxisome proliferator-activated receptor alpha (Homo sapiens) (UniProt Q07869). As to the kind of experiment: qHTS assay for small molecule agonists of the peroxisome proliferator-activated receptor alpha (PPARalpha) signaling pathway (AID 651778). Note: % of control where 0% means no effect. Conditions: PathHunter PPARalpha complementation, chemiluminescence, 6 h; stronger effect = higher value. In a few lines:
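Enzyme-fragment complementation assay in which ligand-bound PPARalpha translocates and forms an active enzyme that generates chemiluminescence. Cells were plated overnight, exposed to compound for 6 hr at 37 C, and then given detection reagent for 60 min at room temperature.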

Test [17] is described as follows: qHTS assay for small molecule agonists of the antioxidant response element (ARE) signaling pathway measured by Nrf2-dependant transcriptional activity - cell viability counter screen (AID 720653; active = well fitted curve in the direction sought with a large enough effect in the repeat runs; an effect the other way counts as inactive or inconclusive; note: % is set by controls: 0 for no effect and ±100 for the full control effect). Conditions: ARE-bla HepG2 viability, CellTiter-Glo ATP luminescence, 16 h; stronger effect = lower value. In a few lines:
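ARE-bla HepG2 cells treated with compounds for 16 h at 37C; this counter screen measures viability as intracellular ATP by CellTiter-Glo luminescence after 30 min at room temperature.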

A short description of test [18]: qHTS Assay for Identifying Gametocytocidal Compounds (AID 743244).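 Note: % is set by controls: 0 for no effect and ±100 for the full control effect; actives lower the fluorescent signal which means gametocytes are killed.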 Conditions: P. falciparum 3D7 stage III-V gametocytes, alamarBlue, 72 h; max response: stronger effect = lower value. Put shortly: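 3D7 gametocytes, stages III–V, 20,000/well; cpd 72 h, 37 °C/5% CO2; + alamarBlue 24 h; fluor. Ex 525/Em 598.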
The nature of test [19]: qHTS assay for cell viability of HEK293 cells (AID 743288). Note: % is set by controls: 0 for no effect and ±100 for the full control effect; nearly all actives have a fitted effect of over 50% in size. Conditions: ATP luminescence (CellTiter-Glo), 18 h, stronger effect = lower value. Put shortly: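 Parental HEK293 cells were seeded at 2,000 cells/well, rested at least 5 h at 37 C, then exposed to compounds in DMSO for 18 h at 37 C. Viability was read as ATP-dependent luciferase luminescence after 30 min at room temperature.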

Test [20] in a line: qHTS assay for cell viability of the p53RE-bla HCT-116 cell line (AID 743292). Note: % is set by controls: 0 for no effect and ±100 for the full control effect; nearly all actives have a fitted effect of over 55% in size. Put shortly: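 Quantitative high-throughput format: compounds in DMSO were pinned onto p53RE-bla HCT-116 cells (4,000/well) and incubated 16 h at 37 C. Total intracellular ATP, read by CellTiter-Glo luminescence, reflects viable cell number.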
Test [21] addresses Cytochrome P450 2C9 (Homo sapiens) (UniProt P11712). The experiment in a line: Cytochrome P450 family 2 subfamily C member 9 (CYP2C9) small molecule antagonists: luciferase biochemical (cell-free) qHTS assay (AID 1645842; active = well fitted curve in the direction sought with a large enough effect in the repeat runs; an effect the other way counts as inactive or inconclusive; note: series mostly up to about 57 µM; % is set by controls: 0 for no effect and ±100 for the full control effect; nearly all actives have a fitted effect of over 55% in size). In a few lines: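 Luminescence, after 20 min with luciferin detection reagent, reflected CYP2C9 turnover during a 1 h NADPH-driven reaction at 37C. Enzyme-substrate mix contained 0.4% bovine serum albumin and was preincubated with compound 10 min at room temperature.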

Test [22] addresses Nuclear receptor subfamily 1 group I member 2 (Rattus norvegicus) (UniProt Q9R1A7). As to the kind of experiment: qHTS assay for small molecule activators of the rat pregnane X receptor (rPXR) signaling pathway (AID 651751; call rule not given here; note: 0% is about no effect). Conditions: rPXR reporter cells, luciferase (One-Glo), 24 h.

Chain of Thyroid hormone receptor beta (Homo sapiens) (P10828 whole entry, looked up): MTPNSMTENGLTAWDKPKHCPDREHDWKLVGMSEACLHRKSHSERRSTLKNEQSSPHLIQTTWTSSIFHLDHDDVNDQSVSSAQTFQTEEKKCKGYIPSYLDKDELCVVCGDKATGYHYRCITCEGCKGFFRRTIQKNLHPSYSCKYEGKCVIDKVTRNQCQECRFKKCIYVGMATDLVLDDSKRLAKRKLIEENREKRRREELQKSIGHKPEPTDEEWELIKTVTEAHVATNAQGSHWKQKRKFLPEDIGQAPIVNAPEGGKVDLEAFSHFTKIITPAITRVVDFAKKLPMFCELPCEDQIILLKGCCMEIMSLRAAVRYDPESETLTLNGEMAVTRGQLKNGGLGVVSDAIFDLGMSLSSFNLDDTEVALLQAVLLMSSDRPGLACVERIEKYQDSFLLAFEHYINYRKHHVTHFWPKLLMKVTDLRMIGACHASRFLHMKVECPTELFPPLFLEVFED
Chain of Vitamin D3 receptor (Homo sapiens) (P11473 whole entry, looked up): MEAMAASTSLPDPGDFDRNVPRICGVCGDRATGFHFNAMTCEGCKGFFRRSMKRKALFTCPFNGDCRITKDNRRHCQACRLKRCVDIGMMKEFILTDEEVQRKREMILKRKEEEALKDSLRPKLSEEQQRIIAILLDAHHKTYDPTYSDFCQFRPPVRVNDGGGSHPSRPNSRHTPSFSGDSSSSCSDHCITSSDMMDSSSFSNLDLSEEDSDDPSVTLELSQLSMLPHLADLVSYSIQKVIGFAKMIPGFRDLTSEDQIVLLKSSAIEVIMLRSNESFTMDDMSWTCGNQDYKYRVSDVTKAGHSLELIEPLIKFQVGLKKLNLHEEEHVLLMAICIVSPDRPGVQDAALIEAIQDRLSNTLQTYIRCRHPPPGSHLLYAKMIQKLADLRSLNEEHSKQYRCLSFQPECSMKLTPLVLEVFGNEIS
Chain of Peroxisome proliferator-activated receptor alpha (Homo sapiens) (Q07869 whole entry, looked up, the tested form may be a part): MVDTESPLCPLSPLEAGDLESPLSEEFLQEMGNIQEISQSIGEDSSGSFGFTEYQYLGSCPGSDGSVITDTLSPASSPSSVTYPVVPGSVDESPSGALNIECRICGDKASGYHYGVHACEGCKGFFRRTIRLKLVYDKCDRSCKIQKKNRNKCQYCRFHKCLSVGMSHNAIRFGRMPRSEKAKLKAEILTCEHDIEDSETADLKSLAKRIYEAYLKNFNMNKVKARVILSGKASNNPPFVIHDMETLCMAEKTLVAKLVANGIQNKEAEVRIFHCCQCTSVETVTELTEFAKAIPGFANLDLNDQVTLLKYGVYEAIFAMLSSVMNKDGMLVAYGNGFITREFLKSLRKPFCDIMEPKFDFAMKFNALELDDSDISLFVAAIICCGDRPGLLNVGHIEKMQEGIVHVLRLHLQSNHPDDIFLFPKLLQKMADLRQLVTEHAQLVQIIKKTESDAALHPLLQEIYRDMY
Chain of Retinoic acid receptor RXR-alpha (Homo sapiens) (P19793 whole entry, looked up): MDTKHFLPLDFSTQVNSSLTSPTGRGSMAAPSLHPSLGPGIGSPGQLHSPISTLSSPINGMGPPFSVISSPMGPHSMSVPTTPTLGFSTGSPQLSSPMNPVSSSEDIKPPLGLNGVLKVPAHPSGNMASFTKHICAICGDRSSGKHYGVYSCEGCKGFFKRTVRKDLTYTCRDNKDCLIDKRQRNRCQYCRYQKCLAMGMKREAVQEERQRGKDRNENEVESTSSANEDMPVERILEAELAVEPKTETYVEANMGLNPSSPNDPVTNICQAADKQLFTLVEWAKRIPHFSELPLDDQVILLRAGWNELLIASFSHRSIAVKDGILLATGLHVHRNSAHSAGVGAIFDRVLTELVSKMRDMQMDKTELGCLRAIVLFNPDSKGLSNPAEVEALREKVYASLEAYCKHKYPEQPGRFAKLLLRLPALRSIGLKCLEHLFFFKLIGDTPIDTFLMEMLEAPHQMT
Chain of Peroxisome proliferator-activated receptor gamma (Homo sapiens) (P37231 whole entry, looked up): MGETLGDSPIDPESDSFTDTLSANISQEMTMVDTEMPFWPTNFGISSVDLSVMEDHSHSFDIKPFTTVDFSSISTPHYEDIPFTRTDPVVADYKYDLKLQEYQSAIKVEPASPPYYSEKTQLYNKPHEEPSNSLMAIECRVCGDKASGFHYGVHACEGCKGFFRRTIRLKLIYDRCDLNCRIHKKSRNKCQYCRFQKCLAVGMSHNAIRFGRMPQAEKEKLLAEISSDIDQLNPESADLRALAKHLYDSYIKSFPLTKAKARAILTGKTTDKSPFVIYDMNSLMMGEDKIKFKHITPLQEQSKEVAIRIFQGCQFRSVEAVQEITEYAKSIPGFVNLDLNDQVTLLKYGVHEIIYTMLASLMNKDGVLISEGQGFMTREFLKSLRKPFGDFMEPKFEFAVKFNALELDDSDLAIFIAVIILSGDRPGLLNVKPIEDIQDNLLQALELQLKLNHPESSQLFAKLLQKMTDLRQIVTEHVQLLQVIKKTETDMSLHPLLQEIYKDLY
Chain of Nuclear receptor subfamily 1 group I member 2 (Rattus norvegicus) (Q9R1A7 whole entry, looked up): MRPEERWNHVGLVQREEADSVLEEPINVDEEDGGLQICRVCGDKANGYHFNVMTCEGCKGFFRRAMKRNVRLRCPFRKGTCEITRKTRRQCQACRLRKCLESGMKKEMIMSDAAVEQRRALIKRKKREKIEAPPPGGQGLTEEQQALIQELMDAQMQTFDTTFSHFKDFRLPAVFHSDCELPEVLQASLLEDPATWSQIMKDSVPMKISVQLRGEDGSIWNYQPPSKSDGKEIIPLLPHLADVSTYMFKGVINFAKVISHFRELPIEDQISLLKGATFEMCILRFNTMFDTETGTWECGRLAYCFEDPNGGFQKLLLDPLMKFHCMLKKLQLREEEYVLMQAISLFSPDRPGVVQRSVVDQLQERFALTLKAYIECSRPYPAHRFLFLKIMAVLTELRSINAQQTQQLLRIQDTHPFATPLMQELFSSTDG
Chain of Luciferin 4-monooxygenase (Photinus pyralis) (P08659 whole entry, looked up): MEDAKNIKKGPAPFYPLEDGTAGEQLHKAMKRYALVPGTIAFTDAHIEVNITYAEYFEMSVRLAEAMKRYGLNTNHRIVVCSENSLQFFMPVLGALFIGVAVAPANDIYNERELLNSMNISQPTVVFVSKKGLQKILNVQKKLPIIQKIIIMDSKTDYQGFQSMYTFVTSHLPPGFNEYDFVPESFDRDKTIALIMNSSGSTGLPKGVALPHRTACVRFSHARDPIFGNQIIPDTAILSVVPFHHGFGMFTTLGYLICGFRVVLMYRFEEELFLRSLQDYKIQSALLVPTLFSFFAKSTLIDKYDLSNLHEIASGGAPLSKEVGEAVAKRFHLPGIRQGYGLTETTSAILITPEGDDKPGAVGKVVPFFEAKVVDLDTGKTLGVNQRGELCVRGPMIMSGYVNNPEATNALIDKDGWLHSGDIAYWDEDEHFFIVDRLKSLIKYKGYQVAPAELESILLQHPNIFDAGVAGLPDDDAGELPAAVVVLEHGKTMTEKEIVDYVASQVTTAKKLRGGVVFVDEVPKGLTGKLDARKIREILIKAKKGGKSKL
Chain of Glucocorticoid receptor (Homo sapiens) (P04150 whole entry, looked up): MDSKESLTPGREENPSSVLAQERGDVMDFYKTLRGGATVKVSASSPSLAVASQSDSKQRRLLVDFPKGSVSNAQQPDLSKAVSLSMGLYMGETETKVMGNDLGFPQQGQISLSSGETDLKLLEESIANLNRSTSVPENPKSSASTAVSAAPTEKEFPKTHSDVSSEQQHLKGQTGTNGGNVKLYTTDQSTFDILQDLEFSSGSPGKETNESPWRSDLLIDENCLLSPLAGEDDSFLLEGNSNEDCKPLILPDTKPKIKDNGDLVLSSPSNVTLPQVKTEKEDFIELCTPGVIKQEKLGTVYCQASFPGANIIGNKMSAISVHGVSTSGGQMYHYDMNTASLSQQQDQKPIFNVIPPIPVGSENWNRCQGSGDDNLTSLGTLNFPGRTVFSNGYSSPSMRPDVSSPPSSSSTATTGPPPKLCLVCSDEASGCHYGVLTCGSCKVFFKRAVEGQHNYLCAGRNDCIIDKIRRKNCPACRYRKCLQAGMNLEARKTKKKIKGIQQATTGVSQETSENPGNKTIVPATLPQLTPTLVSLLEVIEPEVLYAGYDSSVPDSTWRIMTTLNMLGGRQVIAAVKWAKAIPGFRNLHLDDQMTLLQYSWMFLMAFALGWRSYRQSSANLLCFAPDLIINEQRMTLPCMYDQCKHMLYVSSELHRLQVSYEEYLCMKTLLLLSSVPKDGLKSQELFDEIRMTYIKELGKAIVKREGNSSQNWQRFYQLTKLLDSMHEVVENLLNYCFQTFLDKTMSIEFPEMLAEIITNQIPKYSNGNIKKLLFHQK
Chain of Peroxisome proliferator-activated receptor delta (Homo sapiens) (Q03181 whole entry, looked up): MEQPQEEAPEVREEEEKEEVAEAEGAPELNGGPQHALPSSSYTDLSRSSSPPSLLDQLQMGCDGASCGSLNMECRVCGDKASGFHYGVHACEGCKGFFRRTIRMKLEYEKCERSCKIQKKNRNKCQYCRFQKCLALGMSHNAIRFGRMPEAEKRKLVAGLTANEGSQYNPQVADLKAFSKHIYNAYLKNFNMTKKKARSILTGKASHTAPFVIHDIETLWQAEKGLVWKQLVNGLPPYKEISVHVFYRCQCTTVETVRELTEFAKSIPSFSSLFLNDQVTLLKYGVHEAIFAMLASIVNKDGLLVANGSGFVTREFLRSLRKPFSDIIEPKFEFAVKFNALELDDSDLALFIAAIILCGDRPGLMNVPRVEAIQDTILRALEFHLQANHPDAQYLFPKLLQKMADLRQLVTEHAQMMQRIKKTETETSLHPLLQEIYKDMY

As for `CCCOC(=O)c1cc(O)c(O)c(O)c1`, the molecule was classed as inactive in test [1], in [4], in [5], in test [6], in test [7] and in [9]. Further, the result in test [10] and in test [20] was inactive. Moreover, the activation in test [2] is -7.56% (inactive); in test [14], -0.803% (inactive); in test [15], 4.88% (inactive). The max response in [3] is 51.1%; in test [8] it was 14.7%; in test [16], 0.0423% (inactive); in [17] it was -15.7% (inactive); in test [18], 14.7% (inactive); in [19] it was -23.3% (inactive). Besides, in test [22], the max response was -2.93% (inactive). Besides, in test [11], the activity change % (negative = inhibition) is 5.53% (inactive). Further, the Potency entry in test [12] and in [21] was “inactive” each time. In addition, the Potency in test [13] is 9.69 µM (active).
